Screening results from PubChem BioAssay.
Shown are actives, neighbours in structure and some others; about 4.9% of the full set was active somewhere.
USP10 inh: blocks human USP10 ubiquitin-rhodamine cleavage; Q14694; purified USP10, Ub-rhodamine fluorescence, 60 min; inhibition, % at 20 µM; 47,000 tested, 1.1% active; AID 1645856
USP7 inh: human USP7 deubiquitinase inhibition. 47,000 tested, 0.3% active. inhibition, % at 20 µM. purified USP7, Ub-rhodamine cleavage fluorescence
OTUD3 block: inhibitors of human OTUD3 deubiquitinase | Q5T2D3 | 47,000 tested, 0.7% active | purified OTUD3, Ub-rhodamine fluorescence, 2 h | inhibition, % at 25 µM
USP8 block: blocks human USP8 ubiquitin-rhodamine cleavage; 47,000 tested, 4.2% active; inhibition, % at 20 µM; purified USP8, Ub-rhodamine cleavage fluorescence, 30 min; P40818
UCHL1 block: human UCHL1 deubiquitinase inhibition; P09936; purified UCHL1, Ub-rhodamine cleavage fluorescence; inhibition, % at 20 µM; 47,000 tested, 0.2% active
Target sequence (P09936 whole entry, looked up): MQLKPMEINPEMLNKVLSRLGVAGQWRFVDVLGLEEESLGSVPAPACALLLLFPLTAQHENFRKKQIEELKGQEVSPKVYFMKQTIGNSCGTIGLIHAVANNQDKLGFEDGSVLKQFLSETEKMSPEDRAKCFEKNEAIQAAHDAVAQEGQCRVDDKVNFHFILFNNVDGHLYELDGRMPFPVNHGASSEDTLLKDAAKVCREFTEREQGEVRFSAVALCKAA
Numbers stand for hits; - = inactive; . = not tested or not shown. No stated cut-off is given here; in the data, active means inhibition above about 30%; inactive means the rest.

SMILES	USP10 inh	USP7 inh	OTUD3 block	USP8 block	UCHL1 block
Cc1ccccc1C(=O)c1ccc(C(=O)NC2CCCCCC2)[nH]1	-	-	-	41	-
NC(=O)c1ccccc1NCc1cc(=O)n2cc(Cl)ccc2n1	-	-	-	-	-
CC(C)Oc1ccc(S(=O)(=O)N2CCOCC2)cc1NC(=O)c1cccc(Oc2ccccc2)c1	-	-	-	-	-
CCC(C(=O)NCc1ccc2c(c1)cc(C)n2C)c1ccccc1 (stereo not drawn)	-	-	-	-	-
Cc1ccc(OCC(=O)NCC(c2ccco2)N2CCCC2)cc1C (stereo not drawn)	-	-	-	-	-
CC(=O)c1ccc(NC(=O)/C(=C/c2ccco2)n2nnnc2-c2ccccc2)cc1	-	-	-	62	-
O=C(CCCCn1c(=O)c2ccccc2n(CC(=O)Nc2ccc3c(c2)OCCO3)c1=O)NCc1ccco1	43.3	-	-	-	-
Cc1cc(NS(=O)(=O)c2ccc(NC(=O)c3ccc(N4CCCC4)c([N+](=O)[O-])c3)cc2)no1	31	-	-	-	-
COCCCN1CCS(=O)(=O)c2c(Cl)c(F)nc(Oc3ccc(C#N)cc3)c21	-	.	-	90.8	-
CC(=O)OC(C(=O)Nc1sc2c(c1C#N)CCCC2)c1ccccc1 (stereo not drawn)	-	-	-	-	-
Cc1ccccc1CNC(=O)C1CCN(C(=O)c2cc(-c3ccccn3)n[nH]2)CC1	-	-	-	-	-
Cn1c(N2CCN(C(=O)CC3CCCC3)CC2)cc(=O)n(C)c1=O	-	-	-	-	-
O=C(Nc1ccccc1)/C(=C/c1ccco1)n1nnnc1-c1ccccc1	-	-	-	-	-
O=C(Nc1ccc2[nH]c(=O)[nH]c2c1)c1cc2c(s1)CCCCC2	-	-	-	53.4	-
O=C(Nc1ccc(N2CCN(C3CCCCC3)C2=O)nc1)c1ccncc1	-	-	-	-	-
CCCCOc1ccc(C(=O)Oc2ccc(-n3cnnn3)cc2)cc1	-	-	-	33	-
Cc1ccsc1C(=O)N1CCN(S(C)(=O)=O)CC(C(N)=O)C1 (stereo not drawn)	-	-	-	-	-
Cc1ccc(NC(=O)CC2C(=O)N(Cc3cccnc3)c3nc4ccccc4n32)c(C)c1 (stereo not drawn)	-	-	-	-	-
O=C(NCCN1CCCCC1)c1[nH]nc2c1COc1ccccc1-2	-	-	-	-	-
O=C(Nc1ccc2[nH]c(=O)[nH]c2c1)c1cc2c(=O)n3ccccc3nc2s1	-	-	-	-	-
Cc1nc(C2CCNCC2)nc2c1CC(=O)N2CCc1ccccc1	-	-	-	-	-
COc1ccc(Cl)cc1NC(=O)Cn1cnc(S(=O)(=O)N2CCC(C)CC2)c1	-	-	-	-	-
COc1ccc(OC)c(CCNC(=O)CCC2=NS(=O)(=O)c3ccc(C(F)(F)F)cc3N2)c1	-	-	-	58	-
Cc1nc2ccc(NC(=O)/C=C/c3cn(-c4ccccc4)nc3-c3cccnc3)cc2s1	-	-	-	38.2	-
Cc1ccc(N2CCN(C3=NC(C(=O)Nc4ccccc4)CC(=O)N3)CC2)cc1 (stereo not drawn)	-	-	-	38.7	-
SMILES	USP10 inh	USP7 inh	OTUD3 block	USP8 block	UCHL1 block
COc1ccc(CCNCc2cc3c(C)nn(-c4ccccc4)c3[nH]c2=O)cc1OC	-	-	-	-	-
CCC(CC)c1nnc(NC(=O)c2ccc(=O)[nH]c2)s1	-	-	-	-	-
Cc1ccc(-c2nnn(CC(=O)N(c3ccccc3C)C(C(=O)NC3CCCC3)c3ccc(O)cc3)n2)cc1 (stereo not drawn)	-	-	-	-	-
Cc1ccc(Nc2nc(NCc3ccco3)c3ccccc3n2)cc1	-	-	35	31	-
COc1cccc(CNC(=O)c2ccc3c(=O)nc4c(-c5cccc(C)c5)n[nH]n4c3c2)c1	-	-	-	43	-
CO[C@H]1C[C@@H]2CC[C@@H](C)[C@@](O)(O2)C(=O)C(=O)N2CCCC[C@H]2C(=O)O[C@@H]([C@H](C)C[C@@H]2CC[C@@H](O)[C@H](OC)C2)CC(=O)[C@H](C)/C=C(\C)[C@@H](O)CC(=O)[C@H](C)C[C@H](C)/C=C/C=C/C=C/1C	-	-	-	-	-
COc1ccc(CCNC(=O)Cn2c(=O)c3sccc3n(Cc3ccccc3C#N)c2=O)cc1OC	-	-	-	-	-
CC(NC(=O)c1ccc(-c2ccc(F)cc2)o1)c1ccccc1 (stereo not drawn)	-	-	-	-	-
COc1cc(O)c2c(O)c3c(cc2c1)C[C@@]1(O)CC(=O)C(C(N)=O)=C(O)[C@@]1(O)C3=O	-	65.2	45.7	-	70.5
O=C(Nc1ccc2c(c1)OCCO2)C1CCN(C(=O)c2ccccc2)CC1	-	-	-	-	-
Cc1cccc(N2C(=O)/C(=C\c3cc(C#N)n(C)c3C)c3ccccc3C2=O)c1	35	-	-	56	-
CCc1nc(SCc2ccccc2C)c2c(=O)n(C)c(=O)n(C)c2n1	-	-	-	-	-
O=C(CC1CCN(C(=O)Nc2ccccc2)CC1)N1CCCCC1	-	-	-	-	-
COc1ccc(-c2nc(-c3cc4cc(OC)ccc4[nH]c3=O)no2)cc1	-	-	-	35	-
O=c1ccc(-c2nc(-c3ccncc3)no2)cn1Cc1noc(-c2ccccc2)n1	-	-	-	53	-
Cc1ccc(-c2c3c(=O)n(C)c(=O)n(C)c3cn2-c2ccc3c(c2)OCCO3)cc1	-	-	-	63.2	-
Cn1cnc2c(C(=O)NCc3cccc(F)c3)nn(-c3ccccc3)c2c1=O	-	-	-	-	-
COc1ccc(OC)c(NC(=O)COc2ccc(N(C)S(=O)(=O)c3ccc(C)cc3)cc2)c1	-	-	-	-	-
CC(C)CCNC(=O)c1ccc2ccnc(N3CCN(c4ccccc4F)CC3)c2c1	-	-	-	66.9	-
Cc1ccc(N2CC(C(=O)Nc3cccc(-c4noc(C)n4)c3)CC2=O)cc1 (stereo not drawn)	-	-	-	40	-
COc1cc(NC(=O)Nc2ccc3nc4n(c(=O)c3c2)CCCC4)cc(OC)c1	-	-	-	-	-
CCN(CC)c1cc(C)c2cc(NC(=O)CCc3ccc(OC)cc3)ccc2n1	-	-	-	53.7	-
CC(C)c1ccc(C(C(=O)NC2CCCCC2)N(C(=O)c2cnccn2)c2cccc(F)c2)cc1 (stereo not drawn)	-	-	-	30.4	-
Cc1ccc(-n2c(-c3cccs3)cn3c4c(=O)n(C)c(=O)n(C)c4nc23)cc1	-	-	-	-	-
COc1cccc(NC(=O)c2oc3ccccc3c2NC(=O)COc2cccc(OC)c2)c1	34.7	-	-	-	-
Cc1ccc2nc(NC(=O)C3CC(=O)N(Cc4ccccc4)C3)sc2c1 (stereo not drawn)	-	-	-	31	-
